In test [1] the target is High affinity nerve growth factor receptor (Homo sapiens) (UniProt P04629). To be noted: at 1 µM.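 Further: each value is the mean percent inhibition of TRKA.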
In test [2] the target is BDNF/NT-3 growth factors receptor (Homo sapiens) (UniProt Q16620). To be noted: at 0.1 µM.
For test [3] the target is unchanged. As to conditions: at 1 µM.
For test [4], the target named is NT-3 growth factor receptor (Homo sapiens) (UniProt Q16288). To be noted: at 0.1 µM.
Test [5] has the same target. As to conditions: at 1 µM.
For test [6], the target named is T1, Tyrosine-protein kinase TXK (Homo sapiens) (UniProt P42681).
T1 sequence (whole entry): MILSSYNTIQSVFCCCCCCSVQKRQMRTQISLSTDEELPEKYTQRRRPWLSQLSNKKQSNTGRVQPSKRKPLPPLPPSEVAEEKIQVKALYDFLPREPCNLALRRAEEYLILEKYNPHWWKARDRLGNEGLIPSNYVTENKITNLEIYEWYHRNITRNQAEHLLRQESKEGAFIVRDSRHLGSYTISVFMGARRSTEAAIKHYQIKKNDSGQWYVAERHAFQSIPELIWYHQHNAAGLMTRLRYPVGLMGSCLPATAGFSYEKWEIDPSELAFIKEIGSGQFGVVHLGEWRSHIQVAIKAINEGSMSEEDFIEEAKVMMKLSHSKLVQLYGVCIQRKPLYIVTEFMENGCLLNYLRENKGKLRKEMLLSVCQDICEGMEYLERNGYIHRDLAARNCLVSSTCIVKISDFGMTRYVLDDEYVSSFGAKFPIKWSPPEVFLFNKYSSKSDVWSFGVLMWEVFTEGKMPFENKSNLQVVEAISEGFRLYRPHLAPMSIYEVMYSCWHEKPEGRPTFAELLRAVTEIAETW
To be noted: at 0.1 µM.

In test [7] the target is T1, Tyrosine-protein kinase TXK (Homo sapiens). To be noted: at 1 µM.
Test [8] concerns the target Non-receptor tyrosine-protein kinase TYK2 (Homo sapiens) (UniProt P29597). As to conditions: at 0.1 µM.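 Further: each value is a mean of the inhibition readings.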
The target in test [9] is T2, Dual specificity protein kinase TTK (Homo sapiens) (UniProt P33981).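 Further: reported figures are mean TTK inhibition at 1 µM.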
T2 sequence (whole entry): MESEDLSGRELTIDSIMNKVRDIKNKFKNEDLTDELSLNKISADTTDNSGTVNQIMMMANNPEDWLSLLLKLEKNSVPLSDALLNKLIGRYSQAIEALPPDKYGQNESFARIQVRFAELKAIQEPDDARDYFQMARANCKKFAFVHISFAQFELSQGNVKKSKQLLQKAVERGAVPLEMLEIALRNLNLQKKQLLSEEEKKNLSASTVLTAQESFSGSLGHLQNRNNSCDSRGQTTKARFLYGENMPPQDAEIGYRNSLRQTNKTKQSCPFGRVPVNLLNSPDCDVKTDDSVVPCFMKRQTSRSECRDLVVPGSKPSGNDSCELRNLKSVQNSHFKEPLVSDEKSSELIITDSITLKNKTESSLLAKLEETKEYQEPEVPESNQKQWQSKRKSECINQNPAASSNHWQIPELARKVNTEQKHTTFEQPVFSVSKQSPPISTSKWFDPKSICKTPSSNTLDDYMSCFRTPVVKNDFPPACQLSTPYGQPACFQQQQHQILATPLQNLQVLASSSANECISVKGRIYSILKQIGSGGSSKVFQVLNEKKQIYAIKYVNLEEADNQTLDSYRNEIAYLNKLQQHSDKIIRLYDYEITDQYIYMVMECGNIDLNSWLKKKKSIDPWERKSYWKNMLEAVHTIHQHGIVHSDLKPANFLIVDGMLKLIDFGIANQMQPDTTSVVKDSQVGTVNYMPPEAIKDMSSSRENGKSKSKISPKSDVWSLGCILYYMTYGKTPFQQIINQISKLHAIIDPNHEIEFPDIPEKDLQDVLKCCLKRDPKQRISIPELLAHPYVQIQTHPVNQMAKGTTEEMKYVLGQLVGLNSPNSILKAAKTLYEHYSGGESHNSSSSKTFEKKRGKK
To be noted: at 1 µM.

Test [10] concerns the target T3, Aurora kinase A (Homo sapiens) (UniProt O14965).
T3 sequence (whole entry): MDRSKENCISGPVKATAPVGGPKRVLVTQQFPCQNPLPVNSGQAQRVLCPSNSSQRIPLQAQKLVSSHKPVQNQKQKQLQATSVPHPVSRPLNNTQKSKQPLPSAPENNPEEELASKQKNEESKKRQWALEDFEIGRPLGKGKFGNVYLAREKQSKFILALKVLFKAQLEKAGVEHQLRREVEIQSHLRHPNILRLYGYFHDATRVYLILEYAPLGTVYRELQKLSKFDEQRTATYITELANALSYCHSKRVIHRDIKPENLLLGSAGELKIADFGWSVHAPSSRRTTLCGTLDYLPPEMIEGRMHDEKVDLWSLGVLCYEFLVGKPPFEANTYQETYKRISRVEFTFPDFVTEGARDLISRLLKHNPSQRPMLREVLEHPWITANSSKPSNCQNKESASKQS
To be noted: at 0.1 µM.

For test [11], the target named is T3, Aurora kinase A (Homo sapiens). To be noted: at 1 µM.
Test [12] concerns the target Aurora kinase B (Homo sapiens) (UniProt Q96GD4). As to conditions: at 0.1 µM.
Test [13] has the same target. As to conditions: at 1 µM.
In test [14] the target is T4, Aurora kinase C (Homo sapiens) (UniProt Q9UQB9).
T4 sequence (whole entry): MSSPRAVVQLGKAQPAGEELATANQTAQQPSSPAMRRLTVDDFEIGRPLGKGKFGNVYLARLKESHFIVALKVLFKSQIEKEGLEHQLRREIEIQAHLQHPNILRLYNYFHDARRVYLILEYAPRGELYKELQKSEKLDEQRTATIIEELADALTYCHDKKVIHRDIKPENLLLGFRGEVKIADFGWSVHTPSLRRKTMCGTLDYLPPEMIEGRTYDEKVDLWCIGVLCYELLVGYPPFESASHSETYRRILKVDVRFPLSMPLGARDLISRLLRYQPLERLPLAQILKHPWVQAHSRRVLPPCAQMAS
To be noted: at 0.1 µM.

Test [15] deals with T4, Aurora kinase C (Homo sapiens). To be noted: at 1 µM.
The target in test [16] is Serine/threonine-protein kinase 10 (Homo sapiens) (UniProt O94804). As to conditions: at 0.1 µM.
Test [17] shares this target. To be noted: at 1 µM.
Test [18] has as its target T5, Mitogen-activated protein kinase kinase kinase kinase 2 (Homo sapiens) (UniProt Q12851).
T5 sequence (whole entry): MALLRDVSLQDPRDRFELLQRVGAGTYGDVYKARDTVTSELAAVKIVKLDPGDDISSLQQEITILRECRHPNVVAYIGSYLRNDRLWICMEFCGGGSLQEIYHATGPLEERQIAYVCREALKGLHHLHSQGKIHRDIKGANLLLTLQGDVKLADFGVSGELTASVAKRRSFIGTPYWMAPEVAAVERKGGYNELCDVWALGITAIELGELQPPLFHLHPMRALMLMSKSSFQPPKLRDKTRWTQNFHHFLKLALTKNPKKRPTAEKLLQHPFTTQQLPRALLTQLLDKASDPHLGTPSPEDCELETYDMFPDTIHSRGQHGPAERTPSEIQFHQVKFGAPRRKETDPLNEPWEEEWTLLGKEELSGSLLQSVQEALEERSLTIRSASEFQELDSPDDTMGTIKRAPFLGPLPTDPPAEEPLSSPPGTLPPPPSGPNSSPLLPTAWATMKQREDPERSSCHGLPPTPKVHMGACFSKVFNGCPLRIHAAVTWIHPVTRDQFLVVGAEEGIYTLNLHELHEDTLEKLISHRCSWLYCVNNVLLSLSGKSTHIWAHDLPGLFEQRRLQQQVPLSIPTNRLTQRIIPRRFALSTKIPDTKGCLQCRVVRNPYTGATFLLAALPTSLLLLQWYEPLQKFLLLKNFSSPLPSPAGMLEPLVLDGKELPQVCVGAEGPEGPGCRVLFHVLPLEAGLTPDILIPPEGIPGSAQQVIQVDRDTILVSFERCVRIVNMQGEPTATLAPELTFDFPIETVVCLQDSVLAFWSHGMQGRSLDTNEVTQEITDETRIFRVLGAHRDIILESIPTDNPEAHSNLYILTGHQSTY
To be noted: at 0.1 µM.

The target of test [19] is T5, Mitogen-activated protein kinase kinase kinase kinase 2 (Homo sapiens). As to conditions: at 1 µM.
Test [20] has as its target Mitogen-activated protein kinase kinase kinase kinase 4 (Homo sapiens) (UniProt O95819). As to conditions: at 0.1 µM.

Sequence of BDNF/NT-3 growth factors receptor (Homo sapiens) (Q16620 32-822 limits assumed): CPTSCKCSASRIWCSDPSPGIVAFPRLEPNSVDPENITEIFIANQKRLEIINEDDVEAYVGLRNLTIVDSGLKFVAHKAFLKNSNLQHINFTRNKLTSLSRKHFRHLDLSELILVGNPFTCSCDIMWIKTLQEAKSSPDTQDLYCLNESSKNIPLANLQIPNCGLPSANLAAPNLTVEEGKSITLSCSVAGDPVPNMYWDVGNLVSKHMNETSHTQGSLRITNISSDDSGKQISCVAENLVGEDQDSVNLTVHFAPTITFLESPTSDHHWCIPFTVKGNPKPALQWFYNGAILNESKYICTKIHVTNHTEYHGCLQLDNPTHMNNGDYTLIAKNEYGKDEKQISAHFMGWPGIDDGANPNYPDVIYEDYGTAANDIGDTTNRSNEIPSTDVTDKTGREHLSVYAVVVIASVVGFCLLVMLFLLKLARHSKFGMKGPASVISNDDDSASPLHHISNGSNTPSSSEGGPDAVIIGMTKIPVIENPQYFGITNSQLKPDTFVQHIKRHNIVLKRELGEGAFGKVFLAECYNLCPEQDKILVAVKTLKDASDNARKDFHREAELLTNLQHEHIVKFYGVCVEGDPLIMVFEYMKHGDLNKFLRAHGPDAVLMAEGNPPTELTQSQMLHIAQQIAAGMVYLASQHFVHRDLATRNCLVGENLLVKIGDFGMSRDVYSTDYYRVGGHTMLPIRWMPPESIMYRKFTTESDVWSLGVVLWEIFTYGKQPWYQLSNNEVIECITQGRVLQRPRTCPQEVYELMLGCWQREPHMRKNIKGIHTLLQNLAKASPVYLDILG
Sequence of NT-3 growth factor receptor (Homo sapiens) (Q16288 32-839 limits assumed): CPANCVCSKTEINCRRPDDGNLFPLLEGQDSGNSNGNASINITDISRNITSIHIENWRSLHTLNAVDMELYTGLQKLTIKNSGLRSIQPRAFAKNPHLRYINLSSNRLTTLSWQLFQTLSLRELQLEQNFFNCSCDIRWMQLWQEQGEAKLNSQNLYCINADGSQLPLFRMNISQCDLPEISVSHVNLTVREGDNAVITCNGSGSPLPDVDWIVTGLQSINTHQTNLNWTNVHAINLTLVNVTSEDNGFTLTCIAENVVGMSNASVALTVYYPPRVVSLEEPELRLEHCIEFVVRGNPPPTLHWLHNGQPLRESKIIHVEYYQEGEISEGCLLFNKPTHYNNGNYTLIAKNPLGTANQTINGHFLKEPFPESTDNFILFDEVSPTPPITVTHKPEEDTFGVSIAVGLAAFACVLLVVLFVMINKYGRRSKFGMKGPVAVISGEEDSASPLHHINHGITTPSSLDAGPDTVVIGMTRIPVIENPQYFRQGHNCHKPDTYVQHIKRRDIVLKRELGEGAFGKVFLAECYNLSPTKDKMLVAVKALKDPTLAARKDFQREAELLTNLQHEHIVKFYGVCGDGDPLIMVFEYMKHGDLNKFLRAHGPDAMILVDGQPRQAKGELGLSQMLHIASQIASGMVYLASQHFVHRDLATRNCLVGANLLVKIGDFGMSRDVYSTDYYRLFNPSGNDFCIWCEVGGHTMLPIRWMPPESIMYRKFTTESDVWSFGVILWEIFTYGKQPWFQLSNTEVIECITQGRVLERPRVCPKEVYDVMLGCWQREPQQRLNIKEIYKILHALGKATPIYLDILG
Sequence of Serine/threonine-protein kinase 10 (Homo sapiens) (O94804 whole entry, looked up): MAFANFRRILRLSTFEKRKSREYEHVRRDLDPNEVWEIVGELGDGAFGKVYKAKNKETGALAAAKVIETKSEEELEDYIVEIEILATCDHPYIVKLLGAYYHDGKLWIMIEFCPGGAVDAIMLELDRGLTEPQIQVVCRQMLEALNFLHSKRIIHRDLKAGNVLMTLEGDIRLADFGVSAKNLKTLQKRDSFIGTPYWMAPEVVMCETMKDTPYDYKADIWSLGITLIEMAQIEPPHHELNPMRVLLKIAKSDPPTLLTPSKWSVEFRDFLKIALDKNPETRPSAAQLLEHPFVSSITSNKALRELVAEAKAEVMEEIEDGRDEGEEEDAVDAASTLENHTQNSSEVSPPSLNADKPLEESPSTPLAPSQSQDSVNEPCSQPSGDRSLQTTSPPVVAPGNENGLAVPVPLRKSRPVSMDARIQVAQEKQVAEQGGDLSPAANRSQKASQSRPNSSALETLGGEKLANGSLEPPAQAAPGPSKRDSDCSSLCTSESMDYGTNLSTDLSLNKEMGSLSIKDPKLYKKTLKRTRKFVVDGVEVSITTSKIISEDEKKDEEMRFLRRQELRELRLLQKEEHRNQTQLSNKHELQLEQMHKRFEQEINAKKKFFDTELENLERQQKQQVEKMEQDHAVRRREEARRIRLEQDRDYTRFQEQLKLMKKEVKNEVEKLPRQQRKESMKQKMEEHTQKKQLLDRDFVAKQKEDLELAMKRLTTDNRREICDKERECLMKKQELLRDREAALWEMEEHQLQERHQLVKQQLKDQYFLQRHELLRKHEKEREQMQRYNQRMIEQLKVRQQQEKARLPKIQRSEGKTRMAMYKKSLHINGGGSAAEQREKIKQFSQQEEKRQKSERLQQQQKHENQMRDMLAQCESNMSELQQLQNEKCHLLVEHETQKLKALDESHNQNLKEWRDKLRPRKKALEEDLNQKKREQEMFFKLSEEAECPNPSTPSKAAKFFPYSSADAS
Sequence of Mitogen-activated protein kinase kinase kinase kinase 4 (Homo sapiens) (O95819 2-1239 limits assumed): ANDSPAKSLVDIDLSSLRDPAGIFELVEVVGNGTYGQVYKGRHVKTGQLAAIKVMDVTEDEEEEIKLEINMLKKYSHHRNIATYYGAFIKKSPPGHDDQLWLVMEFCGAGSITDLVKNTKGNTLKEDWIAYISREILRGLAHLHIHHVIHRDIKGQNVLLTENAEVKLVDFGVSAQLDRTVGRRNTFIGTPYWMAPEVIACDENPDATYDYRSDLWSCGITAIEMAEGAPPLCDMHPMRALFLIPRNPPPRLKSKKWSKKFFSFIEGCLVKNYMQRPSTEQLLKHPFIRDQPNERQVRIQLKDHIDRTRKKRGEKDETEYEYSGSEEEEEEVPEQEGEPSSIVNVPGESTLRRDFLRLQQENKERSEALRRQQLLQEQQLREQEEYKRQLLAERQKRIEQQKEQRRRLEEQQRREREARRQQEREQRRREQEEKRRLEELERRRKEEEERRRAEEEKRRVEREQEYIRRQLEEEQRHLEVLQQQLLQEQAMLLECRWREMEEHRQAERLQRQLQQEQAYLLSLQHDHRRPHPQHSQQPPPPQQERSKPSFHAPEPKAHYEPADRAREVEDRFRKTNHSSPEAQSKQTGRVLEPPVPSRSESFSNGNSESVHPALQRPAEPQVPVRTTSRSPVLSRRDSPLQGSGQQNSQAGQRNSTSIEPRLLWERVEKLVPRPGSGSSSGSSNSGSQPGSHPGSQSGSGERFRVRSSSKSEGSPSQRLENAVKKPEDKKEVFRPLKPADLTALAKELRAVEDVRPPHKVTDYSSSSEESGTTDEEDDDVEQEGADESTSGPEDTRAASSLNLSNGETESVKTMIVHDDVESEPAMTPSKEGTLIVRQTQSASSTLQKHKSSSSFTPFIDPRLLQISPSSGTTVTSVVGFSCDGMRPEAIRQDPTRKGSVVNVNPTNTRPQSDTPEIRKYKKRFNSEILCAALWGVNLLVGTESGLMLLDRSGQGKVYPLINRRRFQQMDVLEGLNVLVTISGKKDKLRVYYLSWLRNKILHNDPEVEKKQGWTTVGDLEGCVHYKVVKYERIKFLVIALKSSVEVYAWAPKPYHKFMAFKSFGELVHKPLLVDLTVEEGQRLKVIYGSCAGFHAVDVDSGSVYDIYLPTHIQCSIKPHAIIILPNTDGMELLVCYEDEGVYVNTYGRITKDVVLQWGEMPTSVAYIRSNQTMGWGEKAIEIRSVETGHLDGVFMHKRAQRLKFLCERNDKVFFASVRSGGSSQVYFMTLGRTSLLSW
Sequence of Non-receptor tyrosine-protein kinase TYK2 (Homo sapiens) (P29597 whole entry): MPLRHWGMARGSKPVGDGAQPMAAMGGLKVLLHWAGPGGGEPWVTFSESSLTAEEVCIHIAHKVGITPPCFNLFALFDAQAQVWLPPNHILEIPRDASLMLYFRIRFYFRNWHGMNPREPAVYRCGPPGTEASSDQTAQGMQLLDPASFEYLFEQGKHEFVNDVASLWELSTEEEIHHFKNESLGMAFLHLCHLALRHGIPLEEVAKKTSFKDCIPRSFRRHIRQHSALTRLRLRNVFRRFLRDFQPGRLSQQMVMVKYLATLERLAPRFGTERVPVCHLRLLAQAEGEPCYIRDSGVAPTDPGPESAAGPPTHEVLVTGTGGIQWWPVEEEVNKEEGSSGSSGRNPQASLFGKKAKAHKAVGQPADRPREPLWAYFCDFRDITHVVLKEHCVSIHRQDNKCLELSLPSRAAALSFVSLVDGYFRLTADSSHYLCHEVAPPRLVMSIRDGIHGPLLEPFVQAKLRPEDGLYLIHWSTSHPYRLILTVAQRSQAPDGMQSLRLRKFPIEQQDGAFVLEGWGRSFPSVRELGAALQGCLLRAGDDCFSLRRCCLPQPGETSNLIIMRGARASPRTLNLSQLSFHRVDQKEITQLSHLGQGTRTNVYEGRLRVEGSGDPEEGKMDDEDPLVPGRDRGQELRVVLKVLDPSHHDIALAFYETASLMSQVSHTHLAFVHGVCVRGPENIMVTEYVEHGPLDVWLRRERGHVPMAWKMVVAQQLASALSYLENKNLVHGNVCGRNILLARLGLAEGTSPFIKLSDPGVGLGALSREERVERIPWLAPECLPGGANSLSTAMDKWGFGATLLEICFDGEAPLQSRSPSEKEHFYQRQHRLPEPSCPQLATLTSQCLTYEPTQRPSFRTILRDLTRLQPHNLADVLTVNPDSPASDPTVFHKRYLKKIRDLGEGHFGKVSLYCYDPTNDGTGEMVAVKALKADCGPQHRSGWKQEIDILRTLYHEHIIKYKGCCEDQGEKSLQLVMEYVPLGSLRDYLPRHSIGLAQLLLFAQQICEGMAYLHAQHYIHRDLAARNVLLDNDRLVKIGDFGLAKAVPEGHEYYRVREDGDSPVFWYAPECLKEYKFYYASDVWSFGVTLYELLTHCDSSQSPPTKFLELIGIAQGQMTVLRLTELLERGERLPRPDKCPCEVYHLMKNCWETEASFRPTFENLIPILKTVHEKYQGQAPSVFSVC

The inhibition is the relative decrease from the control value, in per cent. On to `Nc1nccc(-c2c(-c3ccc(F)cc3)nn3cc(C(F)(F)F)ccc23)n1`, for which the inhibition was -4.55% in test [1]; 0.39% in [2]; 0.48% in [3]; 0.11% in [4]; 1.1% in [5]; 0.11% in test [6]. Further, the inhibition in test [7] is 6.52%; in [8], -4.56%; in test [9], 4.23%; in [10], 0.97%; in test [11], 1.39%; in test [12], 1.38%. The inhibition in [13] is 0.7%; in [14], 1.04%; in [15], 0.73%; in test [16] it was -0.92%; in test [17] it was 3.24%; in [18] it was 2.23%. Further, the inhibition in test [19] was 1.52%; in [20], -0.02%.

Turning to `COC(=O)c1ccc2c(c1)C(=Cc1cc(Br)c(O)c(Br)c1)C(=O)N2`, the inhibition in [1] amounted to 6.54%; in [2], 3.26%; in test [3], 8.43%; in test [4], 2.35%; in [5] it was 12.1%; in test [6], 6.42%. The inhibition was determined as 12.3% in test [7]; 5.83% in [8]; 25.2% in test [9]; 30.8% in test [10]; 80.4% in test [11]; 2.96% in test [12]. The inhibition is 8.43% in [13]; -0.01% in [14]; 15.2% in test [15]; 6.1% in [16]; 10.6% in test [17]; 1.53% in test [18]. Further, the inhibition in test [19] was determined as 4.06%; in [20], 45.5%.

As to `C[C@@H](Oc1cc(-n2cnc3ccc(OC[C@@H](O)CO)cc32)sc1C(N)=O)c1ccccc1Cl`, the inhibition in [1] stood at 3.73%; in test [2], 1.11%; in test [3], 14.7%; in test [4], 3.59%; in [5], 29.4%; in test [6], 0.37%. Also, the inhibition in test [7] was 3.1%; in test [8] it was 3.13%; in [9], 1.94%; in test [10], -0.94%; in test [11], 2.13%; in [12], 0.7%. The inhibition was 1.36% in test [13]; -1.38% in test [14]; -2.42% in [15]; 48.1% in test [16]; 85.7% in [17]; 3.67% in test [18]. The results for the inhibition in test [19] and in test [20] were 16.4% and -0.19%, respectively.

Consider `Cc1nc(-c2ccccc2)n2nc(NCCCN3CCOCC3)ncc12`, for which the inhibition in [1] was determined as 5.06%; in [2] it was 1.8%; in test [3], 3.5%; in test [4], 2.73%; in test [5] it was 2.25%; in test [6], 4.46%. Also, the inhibition in test [7] was 3.59%; in [8] it was -3.48%; in test [9], 5.84%; in test [10] it was 3.52%; in test [11], 5.63%; in [12], 1.82%. The inhibition in [13] came to 8.37%; in [14], 1.43%; in test [15] it was 12.1%; in test [16] it was 4.62%; in test [17], 7.49%; in [18], 2.45%. Also, the figures for the inhibition in [19] and in test [20] were 2.48% and 1.62%, respectively.

Turning to `Nc1ccc(C#Cc2cncnc2Nc2ccc(OCc3cccc(F)c3)c(Cl)c2)cc1`, the inhibition was 0.62% in test [1]; 1.89% in test [2]; 1.57% in [3]; 2.2% in test [4]; 1.81% in test [5]; -1.58% in test [6]. Further, the inhibition in test [7] was determined as 2.93%; in test [8], 0.67%; in test [9] it was 6.25%; in [10], 2.18%; in [11], 0.03%; in test [12], 3.38%. The inhibition in test [13] came to 1.27%; in [14], 0.25%; in [15] it was 2.24%; in test [16], 5.13%; in test [17], 6.55%; in [18], 0.2%. Further, the figures for the inhibition in [19] and in test [20] were 1.98% and 2.07%, respectively.
